Measured values as given in PubChem BioAssay (NCI).
Compounds without any hit were thinned out: in the full panel of roughly 83,000, 20% have a hit.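 Results are percent growth after 48 hours of single-concentration exposure. 100 means growth as in untreated cells, lower positive values show inhibition; negative values down to -100 show cell death.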 Values without a mark were called inactive. Active and inactive are the calls of the source. Rule for the calls: active = growth percent below 10; inactive = the rest.

Tests used:
Assay in all cases: NCI-60 one-dose screen, 48 h (100 = growth as untreated, 0 = no growth, -100 = all killed)
Settings in all cases: 10 µM
[1] = system: NCI-H23 lung
[2] = system: NCI-H226 lung
[3] = system: NCI-H322M lung
[4] = system: HOP-62 NSCLC
[5] = system: NCI-H460 lung
[6] = system: HOP-92 NSCLC
[7] = system: NCI-H522 lung
[8] = system: 786-0 renal
[9] = system: COLO 205 colon
[10] = system: A549/ATCC NSCLC

Row | SMILES | growth [1] | growth [2] | growth [3] | growth [4] | growth [5] | growth [6] | growth [7] | growth [8] | growth [9] | growth [10]
1 | COc1ccc2[nH]cc(/C=N/Nc3cccc(Cl)n3)c2c1 | 64.2% | 48.4% | 71.2% | 59.3% | 47.3% | 27% | 27.1% | 25.4% | 57.5% | –
2 | O=c1[nH]c2ccc(Cl)cc2cc1CSc1ccc(Nc2nccc(-c3ccc(Cl)cc3)n2)cc1 | 62.1% | 66% | 90.8% | 93.8% | -27.6% (active) | 82.1% | 33.3% | 75.2% | 4.59% (active) | –
3 | Cc1ccc(C(=O)N/C(=C2/OCCN2C)[P+](c2ccccc2)(c2ccccc2)c2ccccc2)cc1 | 85.1% | 92.9% | 100% | 96.9% | 83.8% | 60.3% | 57.8% | 103% | 57.9% | –
4 | O=C(Nc1nc2ccccc2s1)c1ccc(Br)cc1 | 74% | 67.4% | 83.4% | 101% | – | 100% | 75.3% | 99.6% | 107% | 84.9%
5 | COc1csc(/C=N/NC(=O)c2[nH]c3ccc(Br)cc3c2-c2ccccc2)c1 | 7.1% (active) | 23.1% | 34.7% | 24.9% | – | 49.2% | -48.5% (active) | 4.83% (active) | -79.9% (active) | 13.7%
6 | C=C(C)[C@@H]1CC[C@]2(COP(=O)(OCC)OCC)CC[C@]3(C)[C@H](CC[C@@H]4[C@@](C)(CCCN)[C@H](C(=C)C)CC[C@]43C)[C@@H]12 | 23.3% | 29% | 62.1% | 53.5% | – | 25.2% | 19.6% | 20.4% | 29.7% | 21.5%
7 | CC1=C2C(=C[C@@](C)(CO)[C@@H]2O)/C(=N\N)[C@](C)(O)C12CC2 | -77.8% (active) | -41.2% (active) | -11.9% (active) | -27% (active) | -6.47% (active) | -22.6% (active) | -62.4% (active) | 6.59% (active) | -79.4% (active) | –
8 | O=C(NO)c1ccc(CNC(=O)[C@H]2Cc3c([nH]c4ccccc34)[C@H](c3ccc(Cl)cc3)N2)cc1 | -50.8% (active) | 28.2% | 28.5% | 2.45% (active) | 10.3% | -17.1% (active) | -35.2% (active) | 22.6% | -82.7% (active) | –
9 | Cc1ccc(/C=C/C(=O)c2ccc(NC(=O)CSc3nnc(-c4c[nH]c5ccccc45)n3-c3ccccc3)cc2)cc1 | 74.3% | 80.7% | 92.8% | 95.8% | 84.6% | 92% | 81.7% | 109% | 102% | –
10 | CN1CCN(c2ccc(Nc3nc(NCCCNC(=O)c4ccccc4)c4sccc4n3)cc2)CC1 | 82.5% | 84.6% | 84.2% | 93.5% | 67.6% | 69.3% | 91.5% | 24.9% | 93.8% | –
11 | CN(C(=O)c1ccc(C(F)(F)F)cc1C(F)(F)F)c1sc2c(c1C#N)CCC(=O)C2 | 50% | 102% | 93.6% | 92% | 113% | 80.6% | -59.7% (active) | 85.2% | 112% | –
12 | Cc1ccc(C(C)C)cc1NC(=O)c1ccccc1N(C)C | 82.4% | 99.3% | 82.7% | 97.1% | 102% | 73.8% | 78.3% | 81.7% | 105% | –
13 | CC(C)C1=C[C@@]23CC[C@@H]4[C@](C)(CCC[C@]4(C)C(=O)NCc4ccccc4)[C@H]2C[C@@H]1[C@H]1C(=O)CCC(=O)[C@H]13 | 59% | 40.7% | 93.4% | 94.4% | – | 68.9% | -12.5% (active) | 87.2% | 103% | 81.6%
14 | C=CCn1c(SCC(=O)Nc2ccc(C(=O)/C=C/c3ccccc3)cc2)nnc1-c1c[nH]c2ccccc12 | 68.3% | 35.4% | 79.5% | 74.1% | – | 70.4% | 60.6% | 79.1% | 59.7% | 63.5%
